KKLEB cytotox: reduces viability of KKLEB cystic fibrosis airway cells | hit rate 0.36% among 360,000 | KKLEB CF airway cells viability, ATPlite luminescence, overnight; hits give low values; cells stimulated with P. aeruginosa culture filtrate | activity change (cytotoxicity), % at 5 µM;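 active means corrected activity change at or below -50% at 5 µM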
CF NFkB inh: inhibitors of cystic fibrosis induced NF-kB; inhibition, % at 5 µM; KKLEB NF-kB-GFP reporter, PAF-induced, GFP fluorescence overnight; hit rate 0.86% among 360,000;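 active means at least 50% inhibition at 5 µM, scaled per plate between neutral and stimulator controls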;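 further: PAF is a Pseudomonas aeruginosa culture filtrate used as stimulus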
Peg3 promoter: reduces Peg3 promoter-driven luciferase expression in HeLa | HeLa PEG-Prom luciferase reporter, luminescence, overnight | inhibition, % at 20 µM | hit rate 1.7% among 360,000 | AID 588405;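 active means inhibition of at least 50% at 20 µM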
Shn3 3UTR inh: reduces Shn3 3'UTR luciferase signal in osteoblasts. inhibition, % at 12.5 µM. Clone20 osteoblast Shn3 3'UTR firefly luciferase, 24 h. AID 588674. hit rate 0.52% among 360,000;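 active means mean inhibition of at least 75% with every replicate also reaching 75%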
TRPM1 prom inh: MITF TRPM1 promoter inhibition in SK-MEL-5 cells; hit rate 0.83% among 330,000; inhibition, % at 12.5 µM; SK-MEL-5 TRPM1 promoter luciferase, 24 h; AID 488899;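 active means mean inhibition across replicates of 60% or more, whatever share of single replicates reaches that level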
HIF-2a block: blocks HIF-2a reporter activity | 786-0 RCC cells HIF-2a reporter, luciferase luminescence, overnight | inhibition, % at 18.8 µM | hit rate 0.72% among 360,000 | AID 624352;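 active means inhibition of the luminescence signal of 40% or more relative to plate controls, in a single-dose primary screen at 18.75 µM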
Each line names hits and unclear results; the compound was inactive in the other large screens. Sampled rows, rich in hits. Any-hit rate of the full collection: about 2.8%.

CN(C)S(=O)(=O)c1cccc(NC(=O)CNc2cccc(S(=O)(=O)N3CCCCC3)c2)c1	none (no result: TRPM1 prom inh)
CC(C)n1cc(CN2CCCC(C(=O)Nc3cccc(-c4cc5ccccc5[nH]4)c3)C2)cn1 (stereo not drawn)	Peg3 promoter 97
Cc1ccc(S(=O)(=O)Cc2cc(F)c([N+](=O)[O-])cc2[N+](=O)[O-])cc1	Peg3 promoter 117
CC1=CC(=O)C=C(C)C1=NOS(=O)(=O)c1ccccc1	Peg3 promoter 82.4, HIF-2a block 63.5
NCc1csc(NC(=O)Nc2cccc(C(F)(F)F)c2)n1	none (no result: TRPM1 prom inh)
N#C/C(=C\c1ccc([N+](=O)[O-])o1)C(=O)Nc1ccc(F)cc1	Peg3 promoter 53
COC(=O)c1cc(=O)n(CCc2ccc(OC)cc2)c(=Nc2ccc(F)c(Cl)c2)s1	Peg3 promoter 82
O=C(NC(=S)NCc1ccccc1)c1ccccc1	TRPM1 prom inh 104
C=C1C(=O)OC2C1CCC(C)C1C=CC(=O)C12C (stereo not drawn)	TRPM1 prom inh 69.5
Cc1ccc2nc(-c3cccc(SC4CCCCC4)c3)c(NCc3ccccc3)n2c1	Peg3 promoter 67.5
CCOC(=O)C1=CCN(S(=O)(=O)c2ccccc2Cl)C1c1cccc(Br)c1 (stereo not drawn)	none (no result: TRPM1 prom inh)
O=C(CCS(=O)(=O)c1ccccc1)Nc1nc2c(s1)COc1ccccc1-2	Peg3 promoter 92.5
COCCN1C(=O)C(=O)/C(=C(/O)c2ccc(S(=O)(=O)N3CCOCC3)cc2)C1c1cccc([N+](=O)[O-])c1 (stereo not drawn)	none
O=C(N/N=C/c1sc(=O)n(Cc2ccc(Br)cc2)c1Cl)c1ccco1	KKLEB cytotox -75, CF NFkB inh 64, Peg3 promoter 84
NC(=O)c1ccsc1NC(=O)c1ccc2c(c1)CCCC2	KKLEB cytotox -58
Cc1ccc(S(=O)(=O)Nc2ccc(NC(=O)Nc3cccc(C(F)(F)F)c3)cc2)cc1	Peg3 promoter 95.7
c1ccc(-c2nnc(N3CCN(c4ccccn4)CC3)c3ccccc23)cc1	none
O=C(Nc1ccc(OC(F)(F)F)cc1)c1[nH]ncc1[N+](=O)[O-]	TRPM1 prom inh 70.1
Cc1nc2nc(-c3ccc(F)cc3)cn2nc1C	none
CCc1cccc2c(C(=O)CN3C(=O)NC(C)(c4cccc5ccccc45)C3=O)c[nH]c12 (stereo not drawn)	Peg3 promoter 59.6
CC(C)(C)OC(=O)C[C@@H]1C/C=C\C[C@@H](CC(=O)N(CCO)Cc2ccccc2)C(=O)N2CCC[C@@H]2COC1=O	none
COc1cccc(-c2cc(NC=O)c3ncc(-c4ccc(OC)c(OC)c4)n3c2)c1	none (no result: TRPM1 prom inh)
Cc1ccc2nc3sc(C(=O)N4CCOCC4)c(N)c3cc2c1	TRPM1 prom inh 69
Cn1c(=O)c2c(nc(SCCCC#N)n2Cc2c(F)cccc2Cl)n(C)c1=O	none
COc1ccc(C(=O)c2cc([N+](=O)[O-])ccc2N2CCOCC2)cc1	CF NFkB inh 60
COc1cc(OC)c2c(-c3ccccc3)cc(=O)oc2c1C(CCN1CCCCC1)c1ccc2c(c1)OCO2 (stereo not drawn)	Peg3 promoter 101.9
Cc1nn(-c2ccc(Cl)cn2)c2c1C(=O)CC(C)(C)C2Br (stereo not drawn)	none
Cc1ccc(S(=O)(=O)N2CCOCC2)cc1NC(=O)COc1ccc(C(=O)c2ccccc2)cc1	Peg3 promoter 61
O=C1/C(=C/c2cccnc2)SC(=S)N1C1CCS(=O)(=O)C1 (stereo not drawn)	CF NFkB inh 72, HIF-2a block 53
CCOC(=O)c1cnc2ccc(Cl)cc2c1NCCN(C)C	Peg3 promoter 59
O=C(CCl)NC(=O)NC12CC3CC(CC(C3)C1)C2	Peg3 promoter 63
C#CCOCCOCCOCCNc1nc(N2CCN(C(=O)CCCCCCCCCCNC(=O)[C@H](CCC(=O)O)n3cc(CCCCCN)nn3)CC2)nc(N2CCN(C(=O)CCCCCCCCCCNC(=O)[C@@H]([C@H](C)O)n3cc(C)nn3)CC2)n1	none
COc1nc(C)ccc1-c1noc(-c2cccnc2)n1	none
CCCC[C@@H](CNC)NC[C@H](Cc1ccc(O)cc1)NCCc1ccc(OCC)cc1	Peg3 promoter 97, TRPM1 prom inh 96
Cc1ccc(-n2ncc(C(=O)Nc3cc(Cl)ccc3Cl)c2C2CCNCC2)cc1	none
COc1ccc(-c2ccc3[nH]c4c(c3c2)CCN2C[C@@H]([C@H](C)OC(=O)Nc3cc(Cl)cc(Cl)c3)[C@@H](N(C)C(=O)Nc3cc(Cl)cc(Cl)c3)C[C@@H]42)cc1	none (no result: TRPM1 prom inh)
Cc1ccc(NC(=O)CSc2nc3ccccc3c(=O)n2CCCN2CCCCC2)cc1C	Peg3 promoter 55, TRPM1 prom inh 70
O=C1c2ccccc2-c2cccnc21	none (no result: TRPM1 prom inh)
O=[N+]([O-])c1ccc(O)c(/C=N/Nc2ncnc3c2cnn3-c2ccccc2)c1	Shn3 3UTR inh 91.7
Cc1c(Cl)cccc1NC(=S)NN1CCOCC1	none
O=C(Nc1nc(-c2ccccn2)cs1)c1ccc(Cl)s1	Shn3 3UTR inh 90
C[C@@H]1CN([C@@H](C)CO)C(=O)c2cc(NS(C)(=O)=O)ccc2O[C@@H]1CN(C)S(=O)(=O)c1ccccc1	none
COc1cc(C(=O)OCC(=O)Nc2ccc(C)cc2)cc(OC)c1OC	none
COc1ccc(NC(=O)N(C)[C@H]2C[C@H]3c4[nH]c5ccc(-c6ccc7c(c6)OCO7)cc5c4CCN3C[C@H]2[C@H](C)O)cc1	Peg3 promoter 54.6 (no result: TRPM1 prom inh)
O=C1N(c2ccccc2)C[C@@H]2C[C@@H](c3cc4ccccc4o3)N3CCC[C@@]123	KKLEB cytotox -66, CF NFkB inh 87, Peg3 promoter 105, Shn3 3UTR inh 97
Cn1cnnc1SCC(=O)NC1CC1	none
CC1CCC(C(C)C)C(OCC(O)CNC(C)c2ccccc2)C1 (stereo not drawn)	Peg3 promoter 106
Cc1cc(N/N=C/c2ccccc2O)c2ccccc2n1	none
Clc1cccc(Cl)c1/C=N/Nc1c(Cl)cncc1Cl	none
COc1cc2cc(-c3ccc(OC)c(OC)c3C)nc(N)c2cc1OC	Peg3 promoter 64.8 (no result: Shn3 3UTR inh, TRPM1 prom inh)
Nc1ccc2cc3[nH]c4cc(N)ccc4c3nc2c1	Shn3 3UTR inh 90, TRPM1 prom inh 83
CCCCn1c(=O)[nH]c(=O)c2c1nc(-c1ccc(OC)c(Br)c1)n2CC(C)C	Peg3 promoter 55
COc1ccc(-c2cc(C(=O)N(C)CC(=O)Nc3ccccc3C(F)(F)F)c3ccccc3n2)cc1OC	none
